Sampled rows, rich in hits. Any-hit rate of the full collection: about 6.9%.
PLK1 PBD inh = blocks phosphopeptide binding to human PLK1 polo-box domain. P53350. Plk1 PBD binding of FITC phosphopeptide, fluorescence polarization. Potency, µM, actives largely listed as inhibitors. 360,000 tested, 2.8% active; further: series mostly up to about 57 µM; nearly all actives have a fitted effect of over 65% in size
JMJD2A Tudor inh = inhibitors of human JMJD2A Tudor domain. O75164. AlphaScreen JMJD2A-Tudor / H3K4me3 peptide binding. Potency, µM (titrated, usually from 114 µM), hits mostly inhibitors. 390,000 tested, 4.4% active. AID 504339; further: nearly all actives have a fitted effect of over 50% in size
VDR inhibitor = vitamin D3 receptor (human) inhibition; P11473; VDR-SRC2-3 peptide fluorescence polarization, 2 h; Potency, µM, most hits filed as inhibitors; 400,000 tested, 0.93% active; AID 504847
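The screen uses fluorescence polarization to detect compounds that interfere with recruitment of the SRC2-3 coactivator peptide to VDR; plates are read after 2 h at room temperature.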
HP1b chromo inh = blocks HP1-beta chromodomain binding to methylated histone tails. Potency, µM (highest dose often 114 µM), most hits filed as inhibitors. AlphaScreen HP1-beta / biotin-H3K9me3 peptide binding. 390,000 tested, 0.56% active. P83916; further: nearly all actives have a fitted effect of over 70% in size
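Compound inhibition of the preformed complex between 50 nM HP1-beta and 50 nM biotinylated H3K9me3 peptide was read by AlphaScreen. Buffer was PBS pH 7.4 with 0.01% Tween-20. Incubations ran 30 min at room temperature, with 10 ug/mL donor/acceptor beads.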
BAZ2B block = BAZ2B (human) inhibition; Potency, µM (titrated, usually from 114 µM), hits mostly inhibitors; 360,000 tested, 4.4% active; AID 504333; Q9UIF8; AlphaScreen BAZ2B-H3K14Ac peptide displacement; further: nearly all actives have a fitted effect of over 60% in size
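Complex of BAZ2B and biotin-H3K14Ac (50 nM apiece) forms over 30 min at RT, then faces library compounds up to 110 uM for another 30 min; AlphaScreen beads added, 20 min dark incubation, luminescence read.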
L3MBTL1 block = inhibitors of human L3MBTL1; Q9Y468; AlphaScreen L3MBTL1–H3K9me1 peptide binding; Potency, µM (series often up to 57.1 µM), hits mostly inhibitors; 230,000 tested, 0.66% active; further: nearly all actives have a fitted effect of over 60% in size
Target sequence (Q9Y468 whole entry, looked up): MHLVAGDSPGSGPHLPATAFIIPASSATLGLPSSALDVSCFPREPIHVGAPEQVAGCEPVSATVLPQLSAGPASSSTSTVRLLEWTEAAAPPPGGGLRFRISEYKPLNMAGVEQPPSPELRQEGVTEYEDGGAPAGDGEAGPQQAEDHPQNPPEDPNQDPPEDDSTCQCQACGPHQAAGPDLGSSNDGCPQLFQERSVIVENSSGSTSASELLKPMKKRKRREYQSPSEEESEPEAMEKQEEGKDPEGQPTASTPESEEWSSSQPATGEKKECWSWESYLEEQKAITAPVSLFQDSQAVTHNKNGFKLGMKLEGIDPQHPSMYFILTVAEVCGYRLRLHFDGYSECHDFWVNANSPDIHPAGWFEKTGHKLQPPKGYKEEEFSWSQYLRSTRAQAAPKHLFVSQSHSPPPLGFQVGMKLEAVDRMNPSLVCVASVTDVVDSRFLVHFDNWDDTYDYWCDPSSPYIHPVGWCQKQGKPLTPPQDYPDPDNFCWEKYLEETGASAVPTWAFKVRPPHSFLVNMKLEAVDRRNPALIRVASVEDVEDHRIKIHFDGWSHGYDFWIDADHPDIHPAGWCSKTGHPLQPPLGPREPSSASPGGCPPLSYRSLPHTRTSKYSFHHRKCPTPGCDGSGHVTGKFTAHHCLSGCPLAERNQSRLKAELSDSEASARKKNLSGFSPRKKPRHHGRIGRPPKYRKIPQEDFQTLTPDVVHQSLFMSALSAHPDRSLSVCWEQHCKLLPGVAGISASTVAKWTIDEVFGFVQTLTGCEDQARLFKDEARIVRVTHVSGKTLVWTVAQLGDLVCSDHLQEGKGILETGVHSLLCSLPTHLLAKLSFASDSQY
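AlphaScreen proximity signal between nickel-chelate acceptor and streptavidin donor beads (final 10 ug/mL) reports binding of 50 nM L3MBTL1 to 75 nM biotin-H3 K9me1 peptide; complex incubated with compounds 30 min at room temperature; cefsulodin titration as control.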
A number is an active result; 0 = inactive; ? = inconclusive; - = no result given; ! = repeats disagree; [ ] = dose if it differs, or a comment. The call rests on the fitted dose curve; in most records, active means well fitted curve in the direction sought with a large enough effect; inconclusive means small, poorly fitted or top-dose-only effect, or another doubt; inactive means no such curve, though single readings can be large; an effect the other way counts as inactive or inconclusive.

SMILES	PLK1 PBD inh	JMJD2A Tudor inh	VDR inhibitor	HP1b chromo inh	BAZ2B block	L3MBTL1 block
O=S(=O)(Cc1ccccc1)N1CCN(Cc2ccccc2)CC1	0	0	0	0	0	0
CCN(CC)c1ccc(/C=C2\NC(=O)NC2=O)cc1	0	0	0	0	0	0
C=CCOC(=O)c1cc(-c2ccc(/C=C3\C(=O)NC(=O)C(C#N)=C3C)o2)ccc1Cl	5.97µM	50.1µM	25.1µM	0	35.5µM	-
CCC(C)(C)NC(=O)c1cccc(NC(=O)C(C)C)c1	21.2µM	39.8µM	0	0	0	0
O=C(CCNS(=O)(=O)c1ccc2c(c1)CCCC(=O)N2)Nc1cccc(Cl)c1	-	0	0	0	0	-
O=C(Nc1ccccc1C(=O)OCc1cc(=O)n2c3c(sc2n1)CCCC3)c1ccccc1	-	0	0	0	0	-
CCC(CC)N1CCN(S(=O)(=O)c2ccc(OC)cc2)CC1	0	1.6µM	0	?	50µM	0
COc1ccc(-n2nnnc2S(=O)(=O)CC(=O)N2CCCCC2)cc1	11.9µM	0	?	0	0	-
OC1COCOC1C(O)C1OCOCC1O (centres undefined)	0	0	0	0	-	-
Cc1ccc(S(=O)(=O)c2[nH]c(-c3ccccc3)nc2SCC(=O)O)cc1	-	0	0	0	0	-
COc1ccc(C2Nc3ccccc3C(=O)N2Cc2ccccc2Cl)cc1COc1ccc(NC(C)=O)cc1 (centres undefined)	-	0	-	-	-	-
Cc1c(C(=O)Nc2cccc(F)c2)oc2c1-c1nn(Cc3c(F)cccc3Cl)cc1CC2	-	0	0	0	0	-
CCN(CC(=O)Nc1ccc(NC(C)=O)cc1)C(=O)CSCc1c(C)noc1C	0	0	0	0	0	0
CCN(CC)CCOC(=O)c1ccc(N/C=C(/C#N)c2nc(-c3cc4ccccc4oc3=O)cs2)cc1	0	?	0	18µM	0	-
COc1ccc(N=C2S/C(=C\c3ccc(OC(C)C(=O)O)c(OC)c3)C(=O)N2CCc2c[nH]c3ccccc23)cc1 (centres undefined)	?	40µM	40µM	?	22µM	0
CCOC(=O)C1CCN(S(=O)(=O)c2ccc3c(c2)N(C(C)=O)CC(C)S3)CC1 (centres undefined)	19µM	?	?	0	0	-
Cc1ccccc1C(=O)Nc1nnc(S(=O)(=O)N2CCCc3ccccc32)s1	-	0	0	0	0	-
O=C1CCCc2cc(S(=O)(=O)N3CCCC(C(=O)NCc4ccc(Cl)cc4)C3)ccc2N1 (centres undefined)	-	0	0	0	0	-
CCOc1ccc(NC(=O)CSc2nc3nc(C)c(Cc4ccccc4)c(C)n3n2)cc1	-	0	0	0	0	-
CCn1c(CSCc2ccc(C)cc2)n[nH]c1=S	0	31.6µM	0	0	?	0
NC(=O)c1ccc(-c2ccc(Br)cc2)o1	0	0	0	0	0	0
COc1cccc(CN2CCC(C(=O)N3CCN(Cc4ccc5c(c4)OCO5)CC3)CC2)c1OC	0	3.16µM	0	?	0	-
COc1ccc(NS(=O)(=O)c2cc3c(cc2C)N(C)CCO3)cc1	0	?	0	0	50µM	0
Cc1cc2ccccc2cc1CN1CCCCC1	0	0	0	0	0	0
O=[N+]([O-])c1cc(-c2csc(NCCc3nc4cc(C(F)(F)F)ccc4n3CCCO)n2)ccc1Cl	0	44.7µM	0	0	-	-
SMILES	PLK1 PBD inh	JMJD2A Tudor inh	VDR inhibitor	HP1b chromo inh	BAZ2B block	L3MBTL1 block
Clc1ccccc1CNCC1CCC(CNCc2ccccc2Cl)CC1 (centres undefined)	-	-	0	-	-	-
CCCN1C(=O)c2ccccc2CC1(C)C(=O)NC1CCCCC1 (centres undefined)	-	0	0	0	0	-
Cc1ccc(S(=O)(=O)N2CCCC2C(=O)OCC(=O)Nc2ccc3c(c2)OCO3)cc1 (centres undefined)	0	0	0	0	-	0
O=C(NCCc1ccccc1)c1ccc2c(c1)CCN2S(=O)(=O)c1ccccc1	-	0	0	0	0	-
O=C(Nc1ccccc1N1CCCC1)c1ccc([N+](=O)[O-])o1	0	?	0	0	31.6µM	-
COc1cc(/C=N/NC(=O)c2ccccn2)cc2c1OCO2	0	?	0	0	50µM	0
COC(=O)c1sc(-c2ccc(C(C)(C)C)cc2)cc1NC(=O)CSCC(=O)O	?	0	0	0	0	-
Fc1ccccc1Nc1n[nH]c(=S)s1	29.9µM	2.82µM	0	44.7µM	50.1µM	0
COc1ccc(-n2c(C)nc3cc(C(=O)NC4CCCC4)ccc32)cc1	-	0	?	0	0	-
c1ccc(COc2ccc(-c3sc(Nc4ccccc4)n[n+]3-c3ccccc3)cc2)cc1	-	-	-	-	44.7µM	0
COc1ccc(CNC(=O)CCCc2nnc3n(C(C)C)c(=O)c4sccc4n23)cc1	-	0	0	0	0	-
CC(=O)c1ccc(NC(=O)c2cc(-c3ccc(Cl)c(Cl)c3)on2)cc1	-	0	0	0	0	-
COc1cc(/C=N/Nc2ccc(S(N)(=O)=O)cc2[N+](=O)[O-])cc(OC)c1O	0	0	0	0	?	0
CCOc1ccc(-c2cnc(NCc3ccc(OC)cc3OC)n2C)cc1	-	28µM	0	?	?	-
O=C(CCSCc1ccccc1Cl)NCc1ccco1	0	0	0	0	?	-
O=C(O)Cc1cc2ccccc2nc1C(=O)O	-	-	0	-	-	-
COc1ccc(/C=C2\SC(=S)N(Cc3cccnc3)C2=O)cc1C	0	?	0	0	10µM	0
COc1ccc(Nc2c(-c3ccco3)nc3cccc(C)n23)cc1	0	56µM	0	?	22µM	-
COc1ccc(OCC(O)CN2CCN(c3ccc(OC)cc3)CC2)cc1 (centres undefined)	0	?	0	0	0	-
O=S1(=O)N=C(SCCO)c2ccccc21	0	?	0	0	?	0
Cn1c(Cc2cccs2)n[nH]c1=S	27µM	?	0	0	0	-
O=C(NCc1n[nH]c(=S)n1-c1ccc(F)cc1)c1ccco1	0	22µM	0	0	0	-
Cc1c(Cl)c(C(F)F)nn1CC(=O)NC1C(=O)N2C(C(=O)O)=C(CSc3nnnn3C)CSC12 (centres undefined)	?	0	?	0	0	-
CCCC(C)NC(=O)COC(=O)c1cccc(NS(C)(=O)=O)c1 (centres undefined)	29.9µM	?	0	0	0	0

Screening results (PubChem BioAssay)
